Hits are enriched below; roughly 10% of the tested compounds scored in any of these assays.
GPT2 inhibitor: Primary qHTS assay for inhibitors of Glutamate pyruvate transaminase 2 (GPT2); Alanine aminotransferase 2 (Homo sapiens), Q8TD30; Recombinant GPT2, coupled pyruvate oxidase/HRP Amplex Red fluorescence; Potency, µM (series often up to 57.7 µM), without a hit: at the top dose activity change, negative = inhibition, most hits filed as inhibitors; hit rate 0.25% among 100,000; AID 1671188, 2021; also: nearly all actives have a fitted effect of over 60% in size
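Recombinant GPT2 (10ng/uL) with 250uM a-KG and 2mM L-alanine, 30 min at room temperature, in HEPES pH 7.5 buffer. Pyruvate detected by pyruvate oxidase/HRP/Amplex Red fluorescence after 30 min in the dark; AOA (50uM) as positive control.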
3T3 cytotox: Cytotoxic Profiling in NIH 3T3 Cell Line of Diverse Libraries Using Quantitative High-Throughput Screening | NIH 3T3 viability, CellTiter-Glo ATP luminescence, 48-72 h | Potency, µM (doses to about 96.7 µM), for inactives: top-dose activity change, negative = cytotoxicity, hits mostly inhibitors | hit rate 4.3% among 94,000 | AID 1345082, 2018; also: nearly all actives have a fitted effect of over 55% in size
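First NIH 3T3 cells are plated at 400 cells/well; next compound is pinned in; then plates incubate 48 or 72 hr at 37 °C; finally CellTiter-Glo is added and luminescence read after 10 min.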
Luciferase inh: Firefly luciferase inhibition profiling of diverse chemical library using quantitative high-throughput screening | purified P. pyralis luciferase, luminescence, biochemical | Potency, µM (highest dose often 115 µM), usual class: inhibitors | AID 1347043, 2019 | hit rate 2.5% among 76,000 | Luciferin 4-monooxygenase (Photinus pyralis), P08659; also: nearly all actives have a fitted effect of over 65% in size
Target sequence (P08659 whole entry, looked up): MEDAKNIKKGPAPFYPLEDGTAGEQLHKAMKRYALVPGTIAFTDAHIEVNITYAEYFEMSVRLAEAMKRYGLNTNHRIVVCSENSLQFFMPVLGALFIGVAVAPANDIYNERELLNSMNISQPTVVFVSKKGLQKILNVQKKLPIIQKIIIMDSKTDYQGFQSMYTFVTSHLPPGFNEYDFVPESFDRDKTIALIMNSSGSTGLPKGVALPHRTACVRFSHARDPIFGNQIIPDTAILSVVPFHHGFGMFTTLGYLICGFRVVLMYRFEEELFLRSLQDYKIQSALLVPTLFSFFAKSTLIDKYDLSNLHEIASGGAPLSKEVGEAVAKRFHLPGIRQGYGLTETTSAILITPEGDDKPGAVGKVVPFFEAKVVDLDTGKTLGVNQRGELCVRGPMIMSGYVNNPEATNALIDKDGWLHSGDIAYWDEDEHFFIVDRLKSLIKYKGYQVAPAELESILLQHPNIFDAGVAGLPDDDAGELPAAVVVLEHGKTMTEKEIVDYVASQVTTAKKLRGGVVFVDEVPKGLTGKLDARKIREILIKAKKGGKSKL
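FLuc 10nM, D-luciferin 10uM, ATP 10uM, Mg acetate 10mM, Tris acetate pH 7.5, Tween/BSA; cpd qHTS; enzyme added last; CCD luminescence.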
HEK293 tox: Cytotoxic Profiling in HEK 293 Cell Line of Diverse Libraries Using Quantitative High-Throughput Screening; HEK 293 viability, ATP luminescence (CellTiter-Glo), 48-72 h; Potency, µM (titrated, usually from 115 µM), inactives show top-dose activity change, negative = cytotoxicity, hits mostly inhibitors; hit rate 6.6% among 94,000; also: nearly all actives have a fitted effect of over 60% in size
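Read-out: CellTiter-Glo ATP luminescence. Cells: HEK 293, 250 cells/well. Exposure: 48 or 72 hr, 37 degree Celsius.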
hNpr1 antagonist: Natriuretic polypeptide receptor (hNpr1) antagonism - Primary qHTS | Atrial natriuretic peptide receptor 1 (Homo sapiens), P16066 | HEK293 hNpr1 GloSensor cGMP, ANP-stimulated luminescence | Potency, µM (titrated, usually from 46.3 µM), for the others: at the top dose activity change, negative = inhibition, actives largely listed as inhibitors | hit rate 1.6% among 76,000 | AID 1347048, 2019; calls by dose curve; also: nearly all actives have a fitted effect of over 60% in size
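HEK293 cells stably expressing human Npr1 and cGMP GloSensor pGS-40F, loaded 2 h with 2% GloSensor reagent, given compound 30 min at room temperature. Luminescence read before and 20 min after 0.1 nM hNppA.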
Numbers without * were called inactive; i = inactive; ? = inconclusive; . = no result given; [ ] = another dose, or the depositor's remark. Unless noted, calls follow the shape of the dose curve; as a rule, active = well fitted curve in the direction sought with a large enough effect; inconclusive = small, poorly fitted or top-dose-only effect, or another doubt; inactive = no such curve, though single readings can be large; an effect the other way counts as inactive or inconclusive. % is scaled to controls: 0 for no effect and ±100 for the full control effect; potency is read from the fitted curve at half-maximal effect.

SMILES	GPT2 inhibitor	3T3 cytotox	Luciferase inh	HEK293 tox	hNpr1 antagonist
C[C@H](NC(=O)C[C@@H]1c2nc(NC(=O)c3ccc(F)cc3)sc2C[C@@H]2[C@](C)(CO)[C@H](O)CC[C@]21C)c1ccccc1	?	?	i	31.6µM*	-8.9%
CNC(=O)N1CCC2(CC1)CC(N(Cc1ccc(F)cc1)C1CC1)CCO2 (stereo not drawn)	3.3%	-6.6%	i	-19.7%	-1.5%
COC(=O)CNC(=O)c1cc(-c2cccc(C(F)(F)F)c2)c2cccn2n1	-24.6%	?	.	?	.
CN(Cc1ccc(F)cc1)c1ccc2ncc(Nc3cccc(O)c3)n2n1	?	?	i	63.1µM*	?
CN1Cc2ccccc2NCCC1=O	.	?	.	-9.5%	.
Cc1ncccc1C(=O)N1CC(N(CC(C)C)C2CCN(C)CC2)C1	-36.2%	-18.4%	.	-18.4%	.
CC(C)N(Cc1cccc(N2CCN(C(=O)c3c(Cl)cccc3Cl)CC2)c1F)[S+](C)(=O)[O-]	.	?	.	79.4µM*	.
COc1cc(C(=O)N2CCN(c3cc(-c4ccc(Cl)cc4)[nH]n3)CC2)cc(OC)c1OC	i	25.1µM*	i	?	?
CCOCC(=O)N1CCN(c2nnnn2-c2ccccc2)CC(O)C1 (stereo not drawn)	i	i	i	0.2%	0.0%
CC(=O)Nc1ccc(CN2CCN3C(=O)N(Cc4ccc(C)cc4)C[C@H]3C2)cc1	-0.7%[88.5 µM]	-6.3%[174 µM]	i	79.4µM*	-25.6%[70.6 µM]
CCc1nc2c(c(-c3ccc(OC)cc3)n1)CN(C(=O)c1ccc3c(c1)OCO3)CC2	i	39.8µM*	.	-7.4%	.
O=C(Cc1c[nH]c2ncc(-c3cccc(OC(F)(F)F)c3)cc12)NCc1cccnc1	?	44.7µM*	?	70.8µM*	?
O=C(c1ccccc1)N1CCC2(CC1)C(=NC1CCCCC1)NC(=O)N2c1cc(F)cc(F)c1	?	31.6µM*	.	-9.4%	.
O=C(c1ccccc1Cl)N1CCN(Cc2ccccc2-c2cccnc2)CC1	1.9%	?	.	?	.
O=C(c1ccc(F)cc1)N1CCC(Cc2nc(C3CCOCC3)no2)CC1	2.3%	?	i	?	?
COc1ccc2cc(C3CN(Cc4cc5n(n4)CCNC5)CCO3)ccc2c1 (stereo not drawn)	i	?	i	?	-20.8%
COc1ccc2c(c1)C=C(CN1CCC(CO)(Cc3ccccc3Cl)CC1)CO2	-22.4%	?	i	17.8µM*	?
O=C1NC(=NC2CCCC2)C2(CCCN([S+](=O)([O-])c3cccc(C(F)(F)F)c3)C2)N1c1cc(F)cc(F)c1 (stereo not drawn)	5.0%	?	i	?	-8.9%
Cc1nc2cccnc2n1CC1CCCN(S(=O)(=O)c2cccc(Br)c2)C1 (stereo not drawn)	i	?	i	44.7µM*	?
COc1cccc(C(=O)N2CCC3(CC2)Cc2ccccc2NC3=O)c1	3.0%	35.5µM*	i	44.7µM*	-2.2%
CS(=O)(=O)N1CCC(Cc2ccc(C(=O)NCc3ccc(F)cc3)cc2)CC1	0.8%	?	.	?	.
COc1ccc(-c2noc([C@@H]3C[C@H](NS(=O)(=O)c4ccc(OC)cc4)CN3C)n2)cc1	-7.3%	?	22.4µM*	39.8µM*	?
Cc1ccc(C(=O)N2CCC[C@@H]2C(=O)N2CCC(N3CCOC3=O)CC2)cc1	4.9%	-6.6%	.	-7.3%	.
Cc1csc(NC(=O)[C@@H]2CCC[C@@H](NC(=O)c3ccccc3)CN(C)C(=O)C2)n1	-0.6%[88.5 µM]	-21.9%[174 µM]	i	-20.2%[172 µM]	-18.1%[70.6 µM]
COCCNC(=O)c1cc(-c2ccccc2F)cc2c1OCCN2Cc1cccnc1	2.0%[88.5 µM]	89.1µM*	i	?	-17.8%[70.6 µM]
O=c1c2c(n(Cc3cccnc3)n1CCc1ccccc1)CN(CC1CC1)CC2	-12.9%[88.5 µM]	39.8µM*	i	i	2.9%[70.6 µM]
